RXFP1 agonist: qHTS Assay for Agonists of the Relaxin Receptor RXFP1; 370,000 tested, 0.3% active; Relaxin receptor 1 (Homo sapiens), Q9HBX9; AID 2676, 2010; HEK293T-RXFP1 cAMP TR-FRET, 30 min; response scale: percent of porcine relaxin response, buffer zero; Potency, µM (doses to about 57.5 µM), actives largely listed as activators; active means well fitted activation curve with a large enough effect; inconclusive means small, poorly fitted or top-dose-only effect; further: nearly all actives have a fitted effect of over 60% in size
Target sequence (Q9HBX9 whole entry, looked up): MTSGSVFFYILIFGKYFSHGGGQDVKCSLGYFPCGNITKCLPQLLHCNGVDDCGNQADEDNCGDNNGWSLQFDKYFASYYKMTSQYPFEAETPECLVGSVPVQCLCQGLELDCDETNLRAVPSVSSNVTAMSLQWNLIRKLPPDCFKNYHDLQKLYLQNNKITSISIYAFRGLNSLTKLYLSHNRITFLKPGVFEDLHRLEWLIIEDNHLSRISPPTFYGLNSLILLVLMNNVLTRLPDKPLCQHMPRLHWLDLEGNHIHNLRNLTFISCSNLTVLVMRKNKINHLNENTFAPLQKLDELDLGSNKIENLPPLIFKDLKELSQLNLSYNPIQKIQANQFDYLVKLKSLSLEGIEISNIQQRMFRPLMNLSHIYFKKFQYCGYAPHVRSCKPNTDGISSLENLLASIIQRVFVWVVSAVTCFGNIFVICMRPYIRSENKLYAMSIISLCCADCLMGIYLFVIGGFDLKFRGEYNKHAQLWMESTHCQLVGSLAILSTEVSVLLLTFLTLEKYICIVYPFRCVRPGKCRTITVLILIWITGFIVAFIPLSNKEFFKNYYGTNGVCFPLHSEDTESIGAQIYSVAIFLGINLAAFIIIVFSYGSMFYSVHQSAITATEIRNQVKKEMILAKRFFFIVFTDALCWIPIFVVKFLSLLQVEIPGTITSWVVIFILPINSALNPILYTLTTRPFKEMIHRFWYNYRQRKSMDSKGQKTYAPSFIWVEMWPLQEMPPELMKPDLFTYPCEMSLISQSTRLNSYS
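cAMP rise read by TR-FRET after 30 min, 37C compound exposure (up to 58 uM) in RXFP1-transfected HEK293 cells with Ro 20174 present. EC50 from Hill-equation fits, with 29 nM porcine relaxin as 100% and buffer as basal.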
RXFP1 antag: qHTS Assay for Antagonists of the Relaxin Receptor RXFP1. HEK293-RXFP1, relaxin-stimulated cAMP HTRF, 30 min; hits give low values. Relaxin receptor 1 (Homo sapiens), Q9HBX9. activity change, negative = inhibition, % at 57.5 µM. AID 1259400, 2018. 350,000 tested, 0.59% active;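 active means activity change of -60% or lower, but not beyond a set lower limit; inconclusive means change between -60% and -40%, or beyond the set limit; inactive means change above -40%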
gsp antag: qHTS for Antagonists of gsp, the Etiologic Mutation Responsible for Fibrous Dysplasia/McCune-Albright Syndrome: qHTS; 340,000 tested, 0.4% active; Potency, µM (series often up to 76.9 µM), actives largely listed as inhibitors; gsp-mutant cells, cAMP HTRF, 30 min; AID 624288, 2012; calls by dose curve; cell line not stated here;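 further: intracellular cAMP measured with PDE inhibitor Ro 20-1724 present during compound exposure; nearly all actives have a fitted effect of over 65% in size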
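Cells, 2000/well, grown 16–24 h in DMEM 10% FBS with 0.5 mg/ml G418, then compounds plus […] (300 uM addition stock), 30 min at 37C. cAMP read by HTRF (cAMP-d2 and anti-cAMP antibody-K in lysis buffer) after 30 min RT.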
gsp agonist: qHTS for Agonist of gsp, the Etiologic Mutation Responsible for Fibrous Dysplasia/McCune-Albright Syndrome: qHTS; Potency, µM (series often up to 76.9 µM), hits mostly activators; 340,000 tested, 0.13% active; gsp mutant cells, cAMP HTRF, 30 min; active means well fitted activation curve with a large enough effect; inconclusive means small, poorly fitted or top-dose-only effect, or another doubt; inactive means no such curve, though single readings can be large or run the other way; cell line not stated here;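 further: phosphodiesterase inhibitor Ro 20-1724 added with compounds to block cAMP breakdown; nearly all actives have a fitted effect of over 60% in size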
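Cells in DMEM/10% FBS with G418 were pretreated with compounds in DMSO plus […] (300 uM stock) for 30 min at 37C. cAMP was measured by HTRF (cAMP-d2 plus anti-cAMP antibody-K) after 30 min at room temperature.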
Numbers stand for hits; 0 = inactive; ? = inconclusive; - = no result shown; [ ] = another dose, or the depositor's remark. Most compounds without a hit are left out; they make up all but 0.9% or so of the library.

SMILES	RXFP1 agonist	RXFP1 antag	gsp antag	gsp agonist
CCCCN(CC)CCCNC(=O)c1ccc2c(c1)N(Cc1ccc(C)cc1)C(=O)c1ccccc1S2	0	-66	-	-
COc1ccc(-c2nc3sc(CCNC(=O)Cc4ccc(F)cc4)c(C)n3n2)cc1	0	0	-	-
CCCC(CCC)C(=O)Nc1cccc(-c2nc3cccnc3s2)c1	0	0	-	-
Cc1ccc2cc(CN(C)C(=O)c3cccc(Cl)c3)c(=O)[nH]c2c1	0	0	-	-
Cc1ccc(-n2nc(C)c3c(C(F)(F)F)cc(-c4cccnc4)nc32)cc1C	0	0	-	-
CCn1c(=S)[nH]c2scc(-c3cccs3)c2c1=O	15.8µM	0	0	?
Cc1ccc(-c2nc3cc(N)ccc3o2)cc1	0	0	0	?
Cc1ccccc1S(=O)Cc1ccc(C(=O)N2CCN(c3cccc(C)c3C)CC2)o1 (configuration not stated)	0	-97.8	-	-
COc1ccc(C(=O)NCCn2cc(SCC(=O)Nc3cccc(C)c3)c3ccccc32)cc1	0	-	-	-
Cc1ccccc1-c1cc(C(=O)Nc2sc(C(=O)OC(C)C)c(C)c2C#N)c2ccccc2n1	0	-65	11µM	0
Cc1cccc(CNC(=O)c2oc3c(c2C)-c2nn(Cc4ccccc4Cl)cc2CC3)c1	0	-66	-	-
CCOCCOC(=O)/C=C/c1ccc(OC)cc1	-	0	-	-
CCOC(=O)c1sc2nc(NC(=O)C(C)(C)C)sc2c1C	0	-	32µM	0
COc1ccc(S(=O)(=O)N2CCN(c3ccccc3OC)CC2)cc1-c1noc(C)n1	0	0	-	-
CCCn1c(CCC(=O)Nc2cc(OC)cc(OC)c2)nc2cccnc21	0	0	-	-
COC(=O)C1C(=O)c2c([nH]c(C(=O)OC3CCCC3C)c2C)CC1C (configuration not stated)	0	-63	0	0
CC(C)(C)CC(C)(C)c1ccc(OCC(=O)Nc2ccc(S(=O)(=O)Nc3ncccn3)cc2)cc1	0	-	-	-
Cc1cnc(NC(=O)Cc2ccccc2Cl)s1	0	-64.3	0	0
CC(=O)O[C@]1(C(C)=O)CC[C@H]2[C@@H]3C=C(Cl)C4=CC(=O)CC[C@]4(C)[C@H]3CC[C@@]21C	0	-83	0	-
CCOc1ccc(CNC(=O)c2oc3c(c2C)-c2nn(Cc4cccc(Cl)c4)cc2CC3)cc1	0	-78	-	-
C=CCn1c(=O)[nH]c2cc(C(=O)N3CCN(c4cccc(Cl)c4)CC3)ccc2c1=O	0	0	32µM	0
CCOC(=O)C1=C(COC(=O)/C=C/c2ccc(SC)cc2)NC(=O)NC1C (configuration not stated)	0	-76	0	0[15.4 µM]
O=C(C#Cc1ccccc1)c1ccc([N+](=O)[O-])cc1	0	-61	0	0[15.4 µM]
COc1ccc(CNC(=O)CCc2nnc3ccc(N4CCC5(CC4)OCCO5)nn23)cc1	?	0	0	0
COC(CNC(=O)c1cnn2c(C)c(Cc3ccccc3)c(C)nc12)OC	0	0	0	0[15.4 µM]
SMILES	RXFP1 agonist	RXFP1 antag	gsp antag	gsp agonist
O=C(COc1ccccc1F)Nc1cc(S(=O)(=O)Nc2cccc(Cl)c2)ccc1O	0	0	35.5µM	0
FC(F)(F)c1nc(N2CCCC2)ncc1-c1nnnn1-c1ccccc1	0	0	35µM	0
NC(=O)c1ccsc1NC(=O)COC(=O)/C=C/c1ccccc1	0	-68.6	?	0[15.4 µM]
O=C(Nc1ccc(OC(F)F)c(Cl)c1)c1cccc(OC(F)F)c1	0	0	39.8µM	0
Cc1nc(-c2ccc(S(=O)(=O)NCc3ccc(N(C)C)cc3)cc2)co1	0	-	-	-
Cc1c(C(=O)N2CCCC2)sc(NC(=O)c2cccc(Cl)c2)c1C#N	0	0	?	0
Cc1[nH]c(=S)c(C#N)c(C)c1C(=O)Nc1ccccc1	0	0	0	?
CC1(C)COCN1S(=O)(=O)c1ccc(C(=O)Nc2nnc(-c3ccc(Cl)s3)o2)cc1	0	0	32µM	0
CCOc1ccc2nc(NC(=O)CSc3nc(-c4ccccc4)c(C#N)c(=O)[nH]3)sc2c1	?	0	0	0[15.4 µM]
C=CC[n+]1c(-c2ccc(Cl)cc2Cl)csc1Nc1c(C)n(C)n(-c2ccccc2)c1=O	0	-67.8	?	0
COCCCNC(=O)c1cc2c(=O)n3cccc(C)c3nc2n(C(C)C)c1=N	0	0	0	22µM
COc1ccc(N(CC(=O)Nc2ccc(F)c(F)c2)S(=O)(=O)c2c(C)n[nH]c2C)cc1	0	-86	?	0
CNC(=O)c1cc2ncc(C(F)(F)F)cc2s1	0	-82	0	?
O=C(Nc1c(C(=O)Nc2ccccc2)cnn1-c1ccccc1)c1ccco1	0	0	0	0
O=C(c1ccc2c(c1)N(Cc1c(F)cccc1Cl)C(=O)c1ccccc1S2)N1CCCC1	0	-	-	-
CC(C)N1C(=O)S/C(=C/c2ccc3c(c2)n(C)c(=O)n3C)C1=O	0	0	0	?
CC(C)=NNc1nc(-c2ccccc2)cs1	0	0	0	0
COc1ccc(N2C(N)=C(C#N)C(c3cc(CN4CCOCC4)cs3)C3=C2CCCC3=O)cc1 (configuration not stated)	0	0	-	-
Nc1nc(Sc2ccc([N+](=O)[O-])c3nonc23)c2[nH]cnc2n1	-	0	0	13µM
O=[N+]([O-])c1ccc(N=Nc2c(Cl)cc(O)cc2Cl)cc1	0	0	16µM	0
O=C(CN1CCN(Cc2ccc3c(c2)OCO3)CC1)Nc1cc(S(=O)(=O)N2CCCC2)ccc1Cl	0	0	0	0[15.4 µM]
CCN(CC)C(=O)COc1ccc(-c2nnc(N3CCCCC3)c3ccccc23)cc1	0	0	0	0
COc1ccc(Br)cc1CC1C(=O)Nc2ccccc21 (configuration not stated)	0	-69	-	-
O=C(c1ccc2c(c1)N(Cc1cccc(Cl)c1)C(=O)c1ccccc1S2(=O)=O)N1CCc2ccccc21	0	0	-	-
CCC(C(=O)Nc1ccsc1C(=O)OC)c1ccccc1 (configuration not stated)	0	-63	?	0[15.4 µM]
SMILES	RXFP1 agonist	RXFP1 antag	gsp antag	gsp agonist
COc1ccccc1N1CCN(C(=O)CN2C(=O)COc3ccc(S(=O)(=O)N4CCOCC4)cc32)CC1	0	-	-	-
Cc1ccccc1CN1C(=O)C(O)(CC(=O)c2cccc(Br)c2)c2ccccc21 (configuration not stated)	0	0	-	-
COc1ccc(Cn2c(=O)c3oc4ccccc4c3n(Cc3ccc(Cl)cc3)c2=O)cc1	0	0	-	-
Cc1ccc(NC(=S)NCC2CCN(C(C)c3ccccc3)C2)cc1 (configuration not stated)	0	0	0	0
CC(=O)N1CC(=O)N=C1SCC(=O)Nc1nc(C)c(-c2ccccc2)s1	0	-109.8	?	0[15.4 µM]
Cc1cc(C)nc(NS(=O)(=O)c2ccc(NC(=O)COc3ccc(C(C)(C)C)cc3)cc2)n1	0	-85.6	-	-
CCc1cc2cc3c(cc2nc1SCC(=O)Nc1nccs1)OCO3	12.6µM	0	0	?
